Compound activity: PubChem, National Center for Advancing Translational Sciences (NCATS)
The list is not random: actives were taken first. Their share in the collection is about 12%.
JMJD2A Tudor: qHTS Assay for Inhibitors of JMJD2A-Tudor Domain | AlphaScreen JMJD2A-Tudor / H3K4me3 peptide binding | Potency, µM (highest dose often 114 µM), inactives show top-dose activity change, negative = inhibition, actives largely listed as inhibitors | 390,000 tested, 4.4% active | AID 504339, 2011; also: % is scaled to controls: 0 for no effect and ±100 for the full control effect; nearly all actives have a fitted effect of over 50% in size
Sfp inh: qHTS Assay for Inhibitors of Bacillus subtilis Sfp phosphopantetheinyl transferase (PPTase) | Biochemical Sfp PPTase activity, qHTS | Potency, µM, for the others: largest response in the series, negative = inhibition, hits mostly inhibitors | 310,000 tested, 3.5% active;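 also: the enzyme is Sfp with the accession as filed and its product quenches rhodamine fluorescence; 0% = enzyme reaction without inhibitor and -100% = no enzyme wells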
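Fluorescence-quenching assay with 15 nM Sfp, 5 uM rhodamine-CoA and 12.5 uM BHQ-2-labelled ybbR peptide in pH 7.6 Hepes/MgCl2 buffer. Enzyme was pre-incubated with compound for 15 min at room temperature. Rate was taken from the 30-min fluorescence change (525/598 nm).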
BAZ2B block: qHTS Assay for Inhibitors of BAZ2B; Bromodomain adjacent to zinc finger domain protein 2B (Homo sapiens), Q9UIF8; AlphaScreen BAZ2B-H3K14Ac peptide displacement; Potency, µM (series often up to 114 µM), for the others: at the highest dose activity change, negative = inhibition, hits mostly inhibitors; 360,000 tested, 4.4% active; AID 504333, 2011; also: % is scaled to controls: 0 for no effect and ±100 for the full control effect; nearly all actives have a fitted effect of over 60% in size
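BAZ2B (50 nM) with biotin-H3(5-23)K14Ac peptide (50 nM) in PBS pH 7.4, 0.01% Tween-20, preformed 30 min, then compound 30 min at room temperature; top concentration 110uM. AlphaScreen streptavidin donor/nickel chelate acceptor beads (10 ug/mL final), 20 min dark, signal read.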
HP1b chromo inh: HTS for Inhibitors of HP1-beta Chromodomain Interactions with Methylated Histone Tails | 390,000 tested, 0.56% active | Potency, µM (series often up to 114 µM), for inactives: top-dose activity change, negative = inhibition, actives largely listed as inhibitors | AlphaScreen HP1-beta / biotin-H3K9me3 peptide binding | Chromobox protein homolog 1 (Homo sapiens), P83916; also: nearly all actives have a fitted effect of over 70% in size
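Compound inhibition of the preformed complex between 50 nM HP1-beta and 50 nM biotinylated H3K9me3 peptide was read by AlphaScreen. Buffer was PBS pH 7.4 with 0.01% Tween-20. Incubations ran 30 min at room temperature, with 10 ug/mL donor/acceptor beads.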
L3MBTL1 inh: qHTS Assay for the Inhibitors of L3MBTL1 | AlphaScreen L3MBTL1–H3K9me1 peptide binding | Potency, µM (doses to about 57.1 µM), inactives show at the top dose activity, negative = inhibition, usual class: inhibitors | 230,000 tested, 0.66% active | AID 485360, 2010; also: % is scaled to controls: 0 for no effect and ±100 for the full control effect; nearly all actives have a fitted effect of over 60% in size
Target sequence (Q9Y468 whole entry, looked up): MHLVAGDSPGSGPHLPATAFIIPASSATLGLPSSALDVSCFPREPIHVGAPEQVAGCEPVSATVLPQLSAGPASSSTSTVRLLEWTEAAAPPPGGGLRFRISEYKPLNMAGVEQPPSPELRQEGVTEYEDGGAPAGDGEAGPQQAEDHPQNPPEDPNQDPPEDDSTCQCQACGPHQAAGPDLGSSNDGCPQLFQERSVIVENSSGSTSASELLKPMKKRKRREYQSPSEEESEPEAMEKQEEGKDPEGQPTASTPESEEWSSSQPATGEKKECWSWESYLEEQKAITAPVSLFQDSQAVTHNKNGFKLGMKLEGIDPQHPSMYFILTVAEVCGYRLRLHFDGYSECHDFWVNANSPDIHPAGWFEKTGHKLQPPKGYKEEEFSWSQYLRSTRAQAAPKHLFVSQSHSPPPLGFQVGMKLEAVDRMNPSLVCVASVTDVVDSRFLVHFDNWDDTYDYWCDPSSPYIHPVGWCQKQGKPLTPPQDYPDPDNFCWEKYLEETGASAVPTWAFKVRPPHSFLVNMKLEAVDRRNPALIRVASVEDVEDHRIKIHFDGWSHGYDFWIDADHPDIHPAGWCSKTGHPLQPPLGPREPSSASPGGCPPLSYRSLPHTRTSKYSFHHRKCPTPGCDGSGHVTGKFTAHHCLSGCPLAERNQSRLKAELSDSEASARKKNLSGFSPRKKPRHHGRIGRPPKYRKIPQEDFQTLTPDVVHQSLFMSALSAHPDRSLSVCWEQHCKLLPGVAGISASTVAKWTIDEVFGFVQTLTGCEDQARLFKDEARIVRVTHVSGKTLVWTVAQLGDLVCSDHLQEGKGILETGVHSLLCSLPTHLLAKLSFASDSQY
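L3MBTL1 (50 nM) pre-complexed 30 min with biotinylated H3(1-15)K9me1 peptide (75 nM), then compounds added for 30 min at room temperature; AlphaScreen streptavidin donor/nickel chelate acceptor beads (10 ug/mL final) read after 30 min dark incubation.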
G9a inh: qHTS Assay for Inhibitors of Histone Lysine Methyltransferase G9a | Histone-lysine N-methyltransferase EHMT2 (Homo sapiens), Q96KQ7 | G9a H3K9 monomethylation, AlphaScreen, 2 h | Potency, µM (doses to about 102 µM), for inactives: at the top dose activity, negative = inhibition, hits mostly inhibitors | 350,000 tested, 8.8% active | AID 504332, 2011; also: % is scaled to controls: 0 for no effect and ±100 for the full control effect; nearly all actives have a fitted effect of over 75% in size
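G9a (20 nM) preincubated 15 min RT with compounds, then 500 nM biotinylated H3K9 peptide and 20 uM SAM added; 2 h RT reaction. Monomethyl-H3K9 product detected by AlphaScreen with anti-H3K9me1 antibody, streptavidin donor and anti-rabbit IgG acceptor beads.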
Starred values were filed as active, the others as inactive; ? = inconclusive; . = not tested or not shown; ! = not confirmed by another sample; [ ] = remark or other dose. Calls follow the shape of the dose curve; as a rule, active = well fitted curve in the direction sought with a large enough effect; inconclusive = small, poorly fitted or top-dose-only effect, or another doubt; inactive = no such curve, though single readings can be large; an effect the other way counts as inactive or inconclusive. Potency is read from the fitted curve at half-maximal effect.

SMILES	JMJD2A Tudor	Sfp inh	BAZ2B block	HP1b chromo inh	L3MBTL1 inh	G9a inh
CC1(C)Cc2ccccc2C2CC(O)C(=O)N21 (centres undefined)	89µM*	?	-30%	-13%	-6%	22µM*
COC(=O)[C@@]1(Cc2ccc(OC)cc2)[C@H]2c3cc(C(=O)N(C)C)[nH]c3C[C@H]2CN1C(=O)c1ccccc1	-30%	-16%	56µM*	13%	-2%	50µM*
c1csc(-c2nnc(N3CCOCC3)c3ccccc23)c1	-2%[11.4 µM]	10%	-27%	1%	1%	40µM*
CCOC(=O)c1c(C)[nH]c(CCC(=O)NCc2ccccc2C)c1C	-14%	.	-17%	18%[57 µM]	.	7%[59 µM]
CCN(CC)CCNCc1ccc(-c2ccc(Cl)cc2)o1	?	-2%	?	-7%	-5%	50µM*
O=C(NCc1n[nH]c(=S)n1-c1ccc(F)cc1)c1ccc(S(=O)(=O)N2CCCCC2)cc1	?	2%	0%	18%	.	2.5µM*
CC(C)(C)c1ccc(Oc2coc3cc(OCC(=O)O)ccc3c2=O)cc1	?	19%	-3%	-18%	.	6%
Cc1oc(-c2nc3ccccc3n2C)cc1C(=O)c1ccccc1	?	22µM*	-36%	-5%	-16%	10µM*
CNC(=O)c1sc2nc(-c3ccc(OC)cc3)cn2c1C	-31%	12%	?	14%	.	50µM*
O=C(CSc1nnc2ccccn12)c1ccc2c(c1)OCCO2	-10%	9%	-4%	49%	0%	40µM*
O=C(COc1ccc(F)cc1)NCc1ccc2c(c1)CCN2C(=O)c1ccccc1	-12%	.	-2%	-1%	.	8%[59 µM]
Clc1cc(Br)ccc1OCCOCCN1CCOCC1	7.1µM*	-24%	?	-22%	2%	?
COc1ccc(C(C)NS(=O)(=O)Cc2ccccc2)cc1 (centres undefined)	-13%	2%	-9%	20%	4%	50µM*
CCOC(=O)N1CCN(C(=O)c2cn(C)c3ccc(S(=O)(=O)N(C)C4CCCCC4)cc3c2=O)CC1	13%	15%	0%	54%	.	-9%
CN1CCN(c2nc(N3CCN(CCO)CC3)nc3ccccc23)CC1	0%	6%	-8%	30%	-8%	50µM*
CC(Nc1oc(-c2ccc(COc3ccccc3)o2)nc1C#N)c1ccccc1 (centres undefined)	-30%	.	?	-15%	.	?
CN(C)S(=O)(=O)c1cccc(NC(=O)CSc2cccc3cccnc23)c1	?	-2%	56µM*	-7%	.	56µM*
CC(C)C(=O)NC(c1cccc([N+](=O)[O-])c1)c1ccc2cccnc2c1O (centres undefined)	?	9%	25µM*	29%	?	.
Cc1ccc(NC(=O)C/C(N)=N/OC(=O)Nc2ccc(C)c(Cl)c2)cc1	-18%	.	9%	18%[57 µM]	-5%	-3%[12.7 µM]
Cc1cccc(C)c1OCCCn1ccnc1	25µM*	-26%	?	?	22%	.
COc1ccc(C(=O)c2c3ccc([N+](=O)[O-])cc3[n+]([O-])n2CCCC(N)=O)cc1	-26%	.	1%	11%	-8%	16%[2.33 µM]
Cn1nnnc1Sc1ncnc2scc(-c3cccc([N+](=O)[O-])c3)c12	-27%	.	.	.	.	.
CC1CCN(CC(=O)Nc2ccc(S(=O)(=O)N3CCCC(C)C3)cc2)CC1 (centres undefined)	-8%	-3%	-7%	24%	11%	.
Cc1cc(C(=O)N/N=C/c2ccc([N+](=O)[O-])cc2)c2ccccc2n1	-6%	-9%	28%	40%	-13%	14%
Cc1c(OCC(=O)N2CCN(c3ccccc3)CC2)ccc2c3c(c(=O)oc12)CCCC3	-2%	-2%	-23%	29%	.	0%
SMILES	JMJD2A Tudor	Sfp inh	BAZ2B block	HP1b chromo inh	L3MBTL1 inh	G9a inh
O=C(NNS(=O)(=O)c1ccc(Cl)cc1)c1sccc1-n1cccc1	13µM*	5%	-36%	-4%	-8%	?
CCCC(NC(=O)c1c(C)noc1C)C12CC3CC(CC(C3)C1)C2 (centres undefined)	-7%	17%	-1%	-1%	-19%	4%
O=C(CN1CCOCC1)N/N=C/c1ccccc1	1%	10%	-4%	10%	7%	9%[59 µM]
Cc1ccc(C(Nc2ccccn2)c2ccc3cccnc3c2O)cc1 (centres undefined)	20µM*	.	28µM*	-8%	.	7.9µM*
CCN1CCN(c2ccc(S(=O)(=O)N3CCCCC3)cc2NC(=O)Cc2c(F)cccc2Cl)CC1	-23%	-6%	-24%	-2%	.	.
CCOc1cccc(-c2nn(-c3ccccc3)cc2/C=C(/C#N)C(=O)NCCCn2ccnc2)c1	?	?	35µM*	?	?	?
O=C(O)CCCNc1ccc(S(=O)(=O)Nc2ccccc2C(=O)O)cc1C(=O)O	-34%	22%	?	8%	-2%	50µM*
CC(=O)Nc1nonc1NC(C)=O	-1%	21%	10%	36%	-2%	-12%[59 µM]
CCOc1ccc(OCCn2c(=S)[nH]c3ccccc32)cc1	?	-83%	50µM*	?	-10%	7.1µM*
CCOC(=O)N1CCN(C(=O)C2CCN(Cc3cccc(OCc4ccccc4)c3)CC2)CC1	2.2µM*	-23%	?	?	-3%	14µM*
O=C(NCc1ccco1)c1cccnc1Cl	-9%	-5%	-27%	12%	-6%	?
COc1ccc(C(C)=O)cc1COC(=O)CCNS(=O)(=O)c1ccc(C(C)=O)cc1	-8%	8%	-19%	15%	.	6%
COC(=O)c1c(NC(=O)C(C)Oc2ccc(Cl)cc2Cl)sc2c1CCCC2 (centres undefined)	3%	.	0%	-1%	.	3.5µM*
